According to ChEMBL document CHEMBL1201862, “PubChem BioAssay data set” (2004):
Screen size: about 400,000 compounds; about 2,100 (0.53%) were called active. Another 14% or so got no clear call; they are omitted. How the calls were made is not given here. This excerpt belongs to a sample that is enriched for actives.

target: Ataxin-2 (Homo sapiens) (UniProt Q99700); test: qHTS for Inhibitors of ATXN expression.; assay type: functional
Sequence (Q99700 whole entry): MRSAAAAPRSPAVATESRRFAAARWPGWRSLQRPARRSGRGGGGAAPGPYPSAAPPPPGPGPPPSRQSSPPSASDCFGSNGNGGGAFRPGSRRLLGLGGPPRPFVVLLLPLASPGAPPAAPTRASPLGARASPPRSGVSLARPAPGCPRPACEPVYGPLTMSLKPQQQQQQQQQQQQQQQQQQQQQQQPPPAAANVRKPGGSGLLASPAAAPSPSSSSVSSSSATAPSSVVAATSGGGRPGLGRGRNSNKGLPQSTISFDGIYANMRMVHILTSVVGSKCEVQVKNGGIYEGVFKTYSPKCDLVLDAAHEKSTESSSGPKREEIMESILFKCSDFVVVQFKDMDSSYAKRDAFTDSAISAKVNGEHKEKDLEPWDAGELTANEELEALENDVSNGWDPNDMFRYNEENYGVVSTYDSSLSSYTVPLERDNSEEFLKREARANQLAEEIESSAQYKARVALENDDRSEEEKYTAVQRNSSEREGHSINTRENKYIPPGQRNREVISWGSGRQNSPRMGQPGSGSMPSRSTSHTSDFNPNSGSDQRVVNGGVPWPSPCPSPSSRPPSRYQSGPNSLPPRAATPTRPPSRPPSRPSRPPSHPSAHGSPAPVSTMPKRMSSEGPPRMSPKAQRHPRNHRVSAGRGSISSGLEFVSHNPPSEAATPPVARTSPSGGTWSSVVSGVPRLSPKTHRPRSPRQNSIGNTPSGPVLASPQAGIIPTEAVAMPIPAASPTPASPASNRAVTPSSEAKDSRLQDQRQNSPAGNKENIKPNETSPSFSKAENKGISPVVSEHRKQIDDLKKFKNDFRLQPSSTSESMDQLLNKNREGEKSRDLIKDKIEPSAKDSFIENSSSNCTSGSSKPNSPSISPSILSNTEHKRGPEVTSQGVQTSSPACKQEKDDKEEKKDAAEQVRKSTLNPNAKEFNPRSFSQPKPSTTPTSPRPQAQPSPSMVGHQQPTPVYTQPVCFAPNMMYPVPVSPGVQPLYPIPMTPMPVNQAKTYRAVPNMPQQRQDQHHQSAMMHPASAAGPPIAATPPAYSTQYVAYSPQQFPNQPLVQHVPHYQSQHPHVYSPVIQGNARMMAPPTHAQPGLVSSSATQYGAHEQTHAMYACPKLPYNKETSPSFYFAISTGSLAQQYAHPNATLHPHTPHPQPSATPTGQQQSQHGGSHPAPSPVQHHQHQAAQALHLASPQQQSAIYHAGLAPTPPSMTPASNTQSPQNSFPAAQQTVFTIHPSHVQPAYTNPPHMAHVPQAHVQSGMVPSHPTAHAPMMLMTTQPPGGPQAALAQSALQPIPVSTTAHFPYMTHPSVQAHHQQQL

Compound	Potency
CCN(CC)C(=O)c1sc2nc(-c3ccccc3)ccc2c1N	inactive
COc1ccccc1C1CN(c2ccc(F)cc2F)N=C1c1cccs1 (stereo unspecified)	inactive
O=C(C#Cc1ccccc1)c1ccc([N+](=O)[O-])cc1	25.1 µM (active)
CCOC(=O)c1cc2c(=O)n3ccccc3nc2n(C(C)C)/c1=N/C(=O)c1ccco1	inactive
O=C1C=C(N2CCCCC2)c2ccccc2C1=O	18.9 µM (active)
O=c1oc2ccc(Br)cc2cc1S(=O)(=O)c1ccc(F)cc1	inactive
CCCCCC(=O)NNC1=NCC(Cc2ccccc2)S1 (stereo unspecified)	inactive
Cc1ccc(-n2ncc3c(NCCCN(C)C)ncnc32)cc1Cl	39.8 µM (active)
Cc1nc2c(c(C)nn2-c2ccccc2)c(C)c1C	inactive
CCN=c1ccc(Br)cc(C(=O)/C=C/c2ccc(Cl)cc2)c1O	31.6 µM (active)
N=C1NC(=O)/C(=C/c2ccc(Br)cc2)S1	inactive
COc1cccc(NC(=O)C2CCOC2=O)c1 (stereo unspecified)	inactive
C=CCn1c(=N)c(C#N)cc2c(=O)n3ccccc3nc21	inactive
CCCCc1c(-c2ccc(OC)cc2)ncn1CCc1ccccc1OC	39.8 µM (active)
N=c1c(C(=O)NC2CCCCC2)cc2c(=O)n3ccccc3nc2n1Cc1cccnc1	inactive
O=C(O)/C=C/c1cn(-c2ccccc2)nc1-c1cccs1	inactive
CCC(C(=O)NCCc1ccccc1OC)n1nc(C)c2c(C)n(-c3ccccc3)nc2c1=O (stereo unspecified)	inactive
CC(=O)O/N=C/c1c(NCc2ccccc2)nc2c(C)cccn2c1=O	inactive
Cn1c(C(=O)O)cc2c(=O)n3ccccc3nc21	inactive
CCOc1ccc2nc(N3CCC(C(=O)N4CCN(c5ncccn5)CC4)CC3)sc2c1	inactive
CCCCOc1ccc(Br)cc1/C(C)=N/NC1=NCCN1	22.4 µM (active)
CC[C@H](CO)Oc1cc(NCc2ccc(Cl)c(Cl)c2)c2ncn(C(C)C)c2c1	35.5 µM (active)
OCCNc1nc(Nc2ccc(Br)cc2)nc2ccccc12	inactive
O=C1c2cccc3c(O)ccc(c23)C(=O)N1c1ccc(Cl)cc1	inactive
O=C(OC1C2CCC1C1CN(CCc3ccccc3)CC12)c1ccccc1 (stereo unspecified)	31.6 µM (active)
COc1ccc(C(=O)/C(C#N)=N/Nc2ccc([N+](=O)[O-])cc2)cc1	10 µM (active)

Compound	Potency
COc1cc2c(cc1NC(=O)COC(=O)/C=C/c1ccccc1)oc1ccccc12	17.8 µM (active)
Cc1ccc(Nc2nc(-c3ccncc3)cs2)cc1	inactive
CCCC(=O)N(Cc1cc2cc(OC)ccc2nc1O)c1ccccc1OC	inactive
CC(=O)Oc1cc2oc(=O)cc(C)c2cc1Cl	inactive
CC1CN(C(=O)COC(=O)c2ccc(NC(=O)CC#N)cc2)CC(C)O1 (stereo unspecified)	inactive
Cc1cccn2c(=O)c3cc(C(=O)NCCCN4CCCC4=O)n(C)c3nc12	inactive
OCc1ccccc1-c1ccc2nccn2c1	inactive
N=c1c(C(=O)NCC2CCCO2)cc2c(=O)n3ccccc3nc2n1Cc1cccnc1 (stereo unspecified)	inactive
O=C(Cn1c(=O)oc2ccc(Cl)cc21)NC1CCCCC1	inactive
CC1(S(=O)(=O)O)CC(=O)c2ccccc2C1=O (stereo unspecified)	inactive
CCOc1cc(/C=C2\C(=N)N3N=C(CC(=O)N4CCCCC4)SC3=NC2=O)ccc1O	inactive
CC(C)C[C@H]1CNC(=S)N1C[C@H]1CCCN1C[C@H](CC(C)C)N1C[C@H](Cc2ccc(O)cc2)N(CC2CCCCC2)C1=S	35.5 µM (active)
COc1ccc(-c2ccc(CN3C(CC(C)C)C(=O)N(Cc4cn(CC5CCCCC5)nn4)CCS3(=O)=O)cc2)cn1 (stereo unspecified)	10 µM (active)
CCCCCc1cc(=O)oc2c(C(CCN3CCCC(C)C3)c3ccc4c(c3)OCO4)c(OC)cc(OC)c12 (stereo unspecified)	35.5 µM (active)
CCN(CC)c1ccc(C(=C2C=CC(=[N+](CC)CC)C=C2)c2ccc(N(CC)CC)cc2)cc1	10 µM (active)
O=C(O)Cc1sc(Nc2ccccc2)nc1-c1ccccc1	inactive
CC[C@]12c3[nH]c4ccc(Cl)cc4c3CCN1C(=O)[C@@H](CC(=O)NCCC1=CCCCC1)C[C@@H]2C(=O)N1CCN(C(=O)c2ccco2)CC1	25.1 µM (active)
C[C@H](O)[C@@H]1CN2CCc3c([nH]c4ccccc34)[C@@H]2C[C@@H]1N(C)C(=O)OCc1ccccc1	inactive
CC(C)CCn1c(=O)c2ccccc2n2c(S)nnc12	inactive
Cc1sc(Cc2nc(O)cs2)nc1-c1ccccc1	inactive
Cc1nc2ccc(NC(S)=NC3CCCCC3)cc2nc1C	inactive
Cc1cc(C)c2cc(CN(Cc3nnnn3C3CCCCC3)CC3CCCO3)c(O)nc2c1 (stereo unspecified)	22.4 µM (active)
COc1ccccc1C=CC(=O)C=Cc1ccccc1OC	16.8 µM (active)
COc1ccc([N+](=O)[O-])c(S(=O)(=O)c2ccccc2)n1	7.52 µM (active)
COc1cc(S(=O)(=O)Nc2ccc3c(c2)C(=O)N(C)C3=O)ccc1NC(C)=O	inactive
COCCCn1c(C)nnc1SCc1ccc(C(C)(C)C)cc1	inactive

Compound	Potency
CC(Nc1nc(-c2ccc(F)cc2)cs1)c1nc2cc(C(F)(F)F)ccc2n1CCCO (stereo unspecified)	22.4 µM (active)
Fc1ccc(-n2c(S)nnc2-c2ccc3ccccc3n2)cc1Cl	inactive
COc1ccc(C(=O)C2CCCN(C(=O)c3csc(SC)n3)C2)cc1F (stereo unspecified)	inactive
CCOC(=O)C[n+]1ccc2c([nH]c3ccccc32)c1C	inactive
Cc1ccc2c(CN(C)Cc3ccccc3)cc(=O)oc2c1C	inactive
O=C(CN1CCCc2ccccc21)Nc1ccccc1[N+](=O)[O-]	inactive
O=C(O)c1ccc2c(c1)C(=O)N(c1ccc(/C=C/C(=O)c3ccccc3)cc1)C2=O	inactive
CCOCCCNC(=O)c1c(N)n(-c2ccc3c(c2)OCO3)c2nc3ccccc3nc12	inactive
CC(NC(=O)OCc1ccccc1)C(=O)Oc1cc2oc(=O)cc(-c3ccccc3)c2cc1Cl (stereo unspecified)	inactive
O=C(NC(=S)N1CCN(c2ccc(Cl)cc2[N+](=O)[O-])CC1)c1cccs1	17.8 µM (active)
Cc1ccccc1NS(=O)(=O)c1nnc(NC(=O)c2ccccc2C)s1	inactive
O=C(OCc1ccc(O)cc1)c1c(-c2ccsc2)oc2ccc(N3CCOCC3)cc12	inactive
CCOC(=O)C1=C(Cc2ccc(Cl)cc2)C(=O)c2ccccc2C1=O	31.6 µM (active)
COc1cccc(CNCCc2c[nH]c3ccccc23)c1OCc1ccccc1F	28.2 µM (active)
O=C1c2ccccc2S(=O)(=O)c2cc(N3CCC(C(=O)N4CCCCC4)CC3)ccc21	inactive
COc1ccc(COC(=O)C2CC(=O)N(Cc3ccccc3)C2)cc1 (stereo unspecified)	inactive
CCOC(=O)c1ccc(Nc2cnc3ccccc3n2)cc1	inactive
CCc1cc2ccc(OC)cc2nc1SCC(=O)N1CCN(C(=O)c2ccco2)CC1	25.1 µM (active)
CC(C)N1CCc2c(sc(NC(=O)c3cc(-c4cccs4)nc4ccccc34)c2C(N)=O)C1	33.6 µM (active)
CC(C)Cn1nc(NC(=O)c2cccc(Cl)c2)c2cc3ccccc3nc21	inactive
O=C(CCCCl)Oc1ccc2cc(-c3ccc4ccccc4n3)c(=O)oc2c1	inactive
Cc1cc(N2CCN(c3ccc(C(F)(F)F)cc3[N+](=O)[O-])CC2)c2ccccc2n1	inactive
N#Cc1c(N)n(-c2ccccc2)c(=O)c2cc([N+](=O)[O-])ccc12	inactive
CN1C(=O)/C(=N\C2CCCCC2)c2c3ccccc3c(O)c3cccc1c23	inactive
Cc1ccc(C)c(Oc2coc3cc(O)ccc3c2=O)c1	inactive
C[C@@H]1O[C@H](O[C@@H]2[C@H](C)O[C@H](O[C@@H]3[C@H](C)O[C@H](O[C@H]4CC[C@]5(C)[C@@H](CC[C@@H]6[C@H]5C[C@@H](O)[C@]5(C)[C@@H](C7=CC(=O)OC7)CC[C@]65O)C4)C[C@@H]3O)C[C@@H]2O)C[C@H](O)[C@@H]1O	0.224 µM (active)

Compound	Potency
COc1ccccc1/C=C/C(=O)OCC(=O)NCc1ccc2c(c1)OCO2	inactive
COc1ccc(CSc2ncnc3sccc23)cc1F	inactive
O=C(Nc1ccccc1)Nc1sccc1-c1nc2ccccc2s1	inactive
C[C@H](CO)N1C[C@H](C)[C@@H](CN(C)C(=O)Nc2ccccc2)Oc2c(NC(=O)Nc3ccc(C(F)(F)F)cc3)cccc2C1=O	39.8 µM (active)
COc1ccccc1NC(=O)Nc1nnc(Cc2ccc(F)cc2)s1	inactive
Cc1cccc(N=Nc2c(O)[nH]c3ccc(F)cc23)c1	inactive
COc1cccc(/C=N/n2nnnc2N)c1	inactive
COc1cccc(-c2nc(CS(=O)(=O)CC(=O)Nc3cccc(C)c3C)c(C)o2)c1	7.08 µM (active)
COCc1cc(N2CCCC2)nc(-c2ccccc2)n1	inactive
CCOC(=O)Cc1c(C)c2c(O)cc(O)cc2oc1=O	inactive
COCCCNC(=O)c1c(N)n(-c2ccccc2)c2nc3ccccc3nc12	inactive
COc1ccccc1CCC(=O)NNC(=O)Cn1nc(C)cc1C	inactive
O=C(CCC(=O)c1cccs1)NC1CCCCCC1	inactive
CC(=O)Oc1ccc2c(c1)O/C(=C\c1ccncc1)C2=O	inactive
COC(=O)C1CCN(C(=O)COC(=O)c2oc3ccc(OC)cc3c2C)CC1	inactive
CC(C)=CCc1c(O)c(CC=C(C)C)c2occ(-c3ccc(O)cc3)c(=O)c2c1O	39.8 µM (active)
CN(C)c1ccnc2sc(C(=O)c3ccc(Br)cc3)c(N)c12	inactive
COc1ccc(CCC(C)NCc2ccc(F)cc2)cc1 (stereo unspecified)	inactive
COc1cccc2c1C(=O)c1c(O)c3c(c(O)c1C2=O)CC(O)(C(C)=NNC(=O)c1ccc(Cl)c(Cl)c1)CC3OC1CC(N)C(O)C(C)O1 (stereo unspecified)	2.67 µM (active)
Cn1nc(-c2ccccn2)nc2c(=O)n(C)c(=O)nc1-2	17.8 µM (active)
CC1CCN(C(=O)c2ccc3c(c2)C(=O)c2ccccc2-3)CC1	inactive
Cn1c(-c2ccc(C#N)cc2)c(C#Cc2ccccc2)c2ccccc21	inactive
COc1ccc(C(=O)N2C(=O)c3ccc(N)cc3C2=O)cc1	inactive
